# Measured values as given in publication PMC11062922 (Nature Chemical Biology, 2023).
# Read-outs that look alike come from different tables or passages of the source.
# Columns and labels:
# Set-up in all cases: species or system human, MV4-11 + K-562 + COLO205 + SK-N-BE2 + OVCAR-8
# [1] = tested on: CDC42BPA; conditions: read-out: apparent Kd; compound concentrations:100 nM and 1000 nM (sheet 'Samples'); n = 1
# [2] = tested on: CHEK1; conditions: read-out: apparent Kd; compound concentrations:100 nM and 1000 nM (sheet 'Samples'); n = 1
# [3] = tested on: LATS1; conditions: read-out: apparent Kd; compound concentrations:100 nM and 1000 nM (sheet 'Samples'); n = 1
# [4] = tested on: MELK; conditions: read-out: apparent Kd, n = 1
# [5] = tested on: PIM1; conditions: read-out: apparent Kd; compound concentrations:100 nM and 1000 nM (sheet 'Samples'); n = 1
# [6] = tested on: PKN2; conditions: read-out: apparent Kd; compound concentrations:100 nM and 1000 nM (sheet 'Samples'); n = 1
# [7] = tested on: PRKCB; conditions: read-out: apparent Kd; compound concentrations:100 nM and 1000 nM (sheet 'Samples'); n = 1
# [8] = tested on: PRKCI; conditions: read-out: apparent Kd; compound concentrations:100 nM and 1000 nM (sheet 'Samples'); n = 1
# [9] = tested on: PRKCZ; conditions: read-out: apparent Kd; compound concentrations:100 nM and 1000 nM (sheet 'Samples'); n = 1
# [10] = tested on: PRKX; conditions: read-out: apparent Kd, n = 1
# [11] = tested on: RPS6KA5; conditions: read-out: apparent Kd; compound concentrations:100 nM and 1000 nM (sheet 'Samples'); n = 1
# [12] = tested on: CDC42BPB; conditions: read-out: apparent Kd, compound concentrations: 100 nM and 1000 nM (sheet 'Samples'), n = 1
# [13] = tested on: CIT; conditions: read-out: apparent Kd; compound concentrations: 100 nM and 1000 nM (sheet 'Samples'), CATDS: 0.106368492262706; n = 1
# [14] = tested on: CLK1; conditions: read-out: apparent Kd; compound concentrations: 100 nM and 1000 nM (sheet 'Samples'), CATDS: 0.214527954353402; n = 1
# [15] = tested on: CLK4; conditions: read-out: apparent Kd; compound concentrations: 100 nM and 1000 nM (sheet 'Samples'), CATDS: 0.24205596503661; n = 1
# [16] = tested on: MARK3; conditions: read-out: apparent Kd; compound concentrations: 100 nM and 1000 nM (sheet 'Samples'), CATDS: 9.9321002689151103E-2; n = 1
# [17] = tested on: PHKG2; conditions: read-out: apparent Kd; compound concentrations: 100 nM and 1000 nM (sheet 'Samples'), CATDS: 0.61617859145014098; n = 1
# [18] = tested on: ROCK1; conditions: read-out: apparent Kd; compound concentrations: 100 nM and 1000 nM (sheet 'Samples'), CATDS: 0.39431900573288498; n = 1
# [19] = tested on: ROCK2; conditions: read-out: apparent Kd; compound concentrations: 100 nM and 1000 nM (sheet 'Samples'), CATDS: 0.422625118244225; n = 1
# [20] = tested on: CDC42BPG; conditions: read-out: apparent Kd, compound concentrations: 100 nM and 1000 nM (sheet 'Samples'), n = 1
# [21] = tested on: GAK; conditions: read-out: apparent Kd; compound concentrations: 100 nM and 1000 nM (sheet 'Samples'), CATDS: 0.13668141663723599; n = 1
# [22] = tested on: MAPK10; conditions: read-out: apparent Kd; compound concentrations: 100 nM and 1000 nM (sheet 'Samples'), CATDS: 0.12548752602980501; n = 1
# [23] = tested on: MAPK14; conditions: read-out: apparent Kd; compound concentrations: 100 nM and 1000 nM (sheet 'Samples'), CATDS: 0.192952593667473; n = 1
# [24] = tested on: MAPK9; conditions: read-out: apparent Kd; compound concentrations: 100 nM and 1000 nM (sheet 'Samples'), CATDS: 0.107953199944472; n = 1
# [25] = tested on: MAPKAPK2; conditions: read-out: apparent Kd; compound concentrations: 100 nM and 1000 nM (sheet 'Samples'), CATDS: 0.17502946768032501; n = 1
# [26] = tested on: NQO1; conditions: read-out: apparent Kd; compound concentrations: 100 nM and 1000 nM (sheet 'Samples'), CATDS: 8.60735929712554E-2; n = 1
# [27] = tested on: TNIK; conditions: read-out: apparent Kd; compound concentrations: 100 nM and 1000 nM (sheet 'Samples'), CATDS: 0.13491621958450101; n = 1
# [28] = tested on: DDR1; conditions: read-out: apparent Kd; compound concentrations: 100 nM and 1000 nM (sheet 'Samples'), CATDS: 0.140210166469808; n = 1
# [29] = tested on: T1, DJA1; conditions: read-out: apparent Kd; compound concentrations: 100 nM and 1000 nM (sheet 'Samples'), CATDS: 0.100265839502576; n = 1
# T1 construct: gene DNAJA1
# [30] = tested on: FLT3; conditions: read-out: apparent Kd; compound concentrations: 100 nM and 1000 nM (sheet 'Samples'), CATDS: 0.118432535218852; n = 1
# [31] = tested on: PIK3C3; conditions: read-out: apparent Kd; compound concentrations: 100 nM and 1000 nM (sheet 'Samples'), CATDS: 0.105221440009215; n = 1
# [32] = tested on: PIK3CA; conditions: read-out: apparent Kd; compound concentrations: 100 nM and 1000 nM (sheet 'Samples'), CATDS: 0.28704207187710601; n = 1
# [33] = tested on: PIK3CG; conditions: read-out: apparent Kd; compound concentrations: 100 nM and 1000 nM (sheet 'Samples'), CATDS: 0.108238843984754; n = 1
# [34] = tested on: RET; conditions: read-out: apparent Kd; compound concentrations: 100 nM and 1000 nM (sheet 'Samples'), CATDS: 0.12612517113031699; n = 1
# [35] = compound concentrations:100 nM and 1000 nM (sheet 'Samples')
structure (smiles),measurement,setting,value
CCn1c(-c2nonc2N)nc2cncc(CNC3CCNCC3)c21 [SB-747651A],potency estimated from few doses,[1],1740 nM
same,potency estimated from few doses,[2],2160 nM
same,potency estimated from few doses,[3],782 nM
same,potency estimated from few doses,[4]; [35],655 nM
same,potency estimated from few doses,[5],1120 nM
same,potency estimated from few doses,[6],94.5 nM
same,potency estimated from few doses,[7],153 nM
same,potency estimated from few doses,[8],1480 nM
same,potency estimated from few doses,[9],2000 nM
same,potency estimated from few doses,[10]; [35],1590 nM
same,potency estimated from few doses,[11],96.1 nM
FC1=CC(C3=NC2=CC(OC)=C(OC)C=C2C(N[C@H]4[C@H]([C@](C)(O)C)CNC4)=N3)=C(O)C=C1.Cl.Cl [CCT241533],potency estimated from few doses,[12]; CATDS: 0.117626319285852,1010 nM
same,potency estimated from few doses,[13],1490 nM
same,potency estimated from few doses,[14],163 nM
same,potency estimated from few doses,[15],121 nM
same,potency estimated from few doses,[16],2010 nM
same,potency estimated from few doses,"[4]; compound concentrations: 100 nM and 1000 nM (sheet 'Samples'), CATDS: 9.4221597644958896E-2",2590 nM
same,potency estimated from few doses,[17],20.8 nM
CC1=C(C(=O)Nc2cc(Cl)c3[nH]ncc3c2)C(c2ccc(C(F)(F)F)cc2)CC(=O)N1 (centres unmarked) [GSK466317A],potency estimated from few doses,[12]; CATDS: 0.18288519935085101,1940 nM
same,potency estimated from few doses,"[10]; compound concentrations: 100 nM and 1000 nM (sheet 'Samples'), CATDS: 0.17762279557226701",2180 nM
same,potency estimated from few doses,[18],277 nM
same,potency estimated from few doses,[19],246 nM
N#Cc1ccc2c(-c3ccnc(NC4CC4)n3)c(-c3ccc(F)cc3)nn2c1 [GW561436X],potency estimated from few doses,[20]; CATDS: 0.104980182660456,1180 nM
same,potency estimated from few doses,[21],650 nM
same,potency estimated from few doses,[22],775 nM
same,potency estimated from few doses,[23],356 nM
same,potency estimated from few doses,[24],1100 nM
same,potency estimated from few doses,[25],417 nM
same,potency estimated from few doses,[26],2220 nM
same,potency estimated from few doses,[27],667 nM
CN1CCN(CCCNc2nc3ccc(Oc4ccc(NC(=O)Nc5cc(C(F)(F)F)ccc5F)cc4)cc3[nH]2)CC1.Cl [GW700494A],potency estimated from few doses,[20]; CATDS: 0.120544348793502,1130 nM
same,potency estimated from few doses,[28],826 nM
same,potency estimated from few doses,[29],1780 nM
same,potency estimated from few doses,[30],1170 nM
same,potency estimated from few doses,[31],1560 nM
same,potency estimated from few doses,[32],263 nM
same,potency estimated from few doses,[33],1450 nM
same,potency estimated from few doses,[34],1020 nM
